Results published in PubChem BioAssay (EPA / NIEHS).
Values joined by “and” are separate entries in the source; they are usually repeats but may differ in a detail not shown here. Equal values may be shown once. The source holds several records for some structures; these can differ, active in one and inactive in another. Active and inactive are the calls of the source. The calls were made as follows: active = hit-call score of the fitted dose curve at least 0.9, where 1 is the maximum; inactive = score below 0.9.

These molecules were tested on Matrix Metallopeptidase 1 (MMP1), MMP1 (gene 4312) (assay: BSK_BE3C_MMP1: BioMAP Diversity Plus: BE3C Assay for Matrix Metallopeptidase 1 (MMP1) Biomarker Activity (AID 2283024)). Details: primary human bronchial epithelial cells; actives raise or lower the signal.
Description: BSK_BE3C is a cell-based, multiplexed-readout assay that uses bronchial epithelial cell, a human lung primary cell, with measurements taken at 24 hours after chemical dosing in a 96-well plate.BSK_BE3C_MMP1 is an assay component measured in the BSK_BE3C assay. It measures MMP-1 antibody related to regulation of gene expression using ELISA technology.Data from the assay component BSK_BE3C_MMP1 was analyzed into 1 assay endpoint. This assay endpoint, BSK_BE3C_MMP1, was analyzed with bidirectional fitting relative to DMSO as the negative control and baseline of activity. Using a type of binding reporter, gain or loss-of-signal activity can be used to understand changes in the signaling as they relate to the gene MMP1. Furthermore, this assay endpoint can be referred to as a primary readout, because this assay has produced multiple assay endpoints where this one serves a signaling function. To generalize the intended target to other relatable targets, this assay endpoint is annotated to the protease intended target family, where the subfamily is matrix metalloproteinase.
The levels of cell surface (or secreted, indicated by the prefix "s") biomarker endpoints were measured by ELISA. Overt cytotoxicity to cells in confluent adherent cultures (all systems other than the BT system) was assessed by measuring total protein levels using sulforhodamine B (SRB) staining in parallel cultures at the time of biomarker measurements, indicated as SRB endpoints. For proliferation assays for adherent cell types, individual cell types are cultured at sub-confluence and relative cell numbers quantified by SRB staining at time points optimized for each system (48 h: 3C and CASM3C systems; 72 h: BT and HDF3CGF systems; 96 h: SAg system). SRB was performed by staining cells with 0.1% SRB after fixation with 10% TCA and reading wells at 560 nm.Viability and proliferation of PBMC (T cells) was quantified by Alamar Blue reduction for the SAg and BT systems. For PBMC viability (referred to as PBMC Cytotoxicity within the assay endpoint names), cells were plated (75,000/well in a 96-well plate) and then chemical samples added for 1 h before addition of activators, SEB and TSST-1 (20 ng/mL final concentration each). Cells were incubated for 90 h. Then, Alamar Blue (20 uL/well) (Invitrogen, Cat DAL1100) was added for 6 h, and the plates were read with a fluorescence microplate reader at 546/580 nm (excitation/emission). For PBMC proliferation, cells were plated and activated as above but incubated for only 16 h prior to addition of Alamar Blue. Plates were read after 6 h.

SMILES	outcome	AC50
CCN=C1C=CC(=C(c2ccc(N(CC)CC)cc2)c2ccc(N(CC)CC)cc2)c2ccccc21	inactive	3.21 µM (active)
OCCCCC(F)(F)C(F)(F)C(F)(F)C(F)(F)F	inactive	
CCN(CC)c1ccc(C=O)cc1	inactive	
NC(=O)C(F)(F)C(F)(F)C(F)(F)F	inactive	
CCN(CCO)S(=O)(=O)C(F)(F)C(F)(F)C(F)(F)C(F)(F)C(F)(F)C(F)(F)C(F)(F)C(F)(F)F	inactive	4.15 µM (active)
Cc1cnccn1	inactive	
Cc1ccc(O)c(-n2nc3ccccc3n2)c1	inactive	
NC(=O)C(F)(F)C(F)(F)C(F)(F)C(F)F	inactive	
O=S(=O)(Cl)C(F)(F)C(F)(F)C(F)(F)C(F)(F)C(F)(F)C(F)(F)C(F)(F)C(F)(F)F		7.12 µM (active) and 7.23 µM (active)
CCOC(C=C(C)CCC=C(C)C)OCC	inactive	
O=C(O)CCC(F)(F)C(F)(F)C(F)(F)C(F)(F)C(F)(F)C(F)(F)C(F)(F)F		3.33 µM (active) and 3.8 µM (active)
CC1=CC2C3C=CC(C3)C2C1C (stereo not given)	inactive	
OCC(F)(F)C(F)(F)C(F)(F)C(F)(F)C(F)(F)C(F)(F)C(F)(F)C(F)(F)CO	inactive	8.5 µM (active)
CNS(=O)(=O)C(F)(F)C(F)(F)C(F)(F)C(F)(F)C(F)(F)C(F)(F)C(F)(F)C(F)(F)F	inactive	
O=C(O)C(F)(F)C(F)(F)C(F)(F)C(=O)O	inactive	
CCOC(=O)CC(=O)C(F)(F)C(F)(F)F	inactive	
O=S(=O)(O)CCC(F)(F)C(F)(F)C(F)(F)C(F)(F)C(F)(F)C(F)(F)C(F)(F)C(F)(F)F		11.1 µM (active) and 15.4 µM (active)

SMILES	outcome	AC50
O=C=Nc1cccc2c(N=C=O)cccc12	inactive	
FC(F)(F)C(F)(F)C(F)(F)CC1CO1 (stereo not given)	inactive	26.3 µM (active)
O=C(O)C(F)(F)C(F)(F)C(F)(F)OC(F)(C(F)(F)F)C(F)(F)F	inactive	37 µM (active)
C=CC(=O)OCC(F)(F)C(F)(F)C(F)(F)C(F)(F)C(F)(F)C(F)(F)C(F)(F)C(F)F	inactive	
NCC(F)(F)C(F)(F)C(F)(F)C(F)(F)C(F)(F)C(F)(F)F	inactive	
Nc1cc([N+](=O)[O-])cc(Cl)c1O	inactive	
C=CC(=O)OCC(F)(F)C(F)(F)C(F)(F)COC(=O)C=C	inactive	21.8 µM (active)
Cc1cc(O)c(C(C)(C)C)cc1C(C)(C)C		9.45 µM (active)
O=C(O)CCC(F)(F)C(F)(F)C(F)(F)F	inactive	
O=C1c2c(O)ccc(Nc3ccc(CCO)cc3)c2C(=O)c2c([N+](=O)[O-])ccc(O)c21		2.47 µM (active)
FC(F)(F)C(F)(F)C(F)(F)C(F)(F)C(F)(F)C(F)(F)CC[Si](Cl)(Cl)Cl	inactive	
O=C(c1ccccc1)c1ccc(O)cc1O	inactive	
CO[Si](C)(CCC(F)(F)C(F)(F)C(F)(F)C(F)(F)C(F)(F)C(F)(F)F)OC	inactive	
O=S(=O)(O)CCC(F)(F)C(F)(F)C(F)(F)C(F)(F)F	inactive	
Cc1ccc(S(=O)(=O)C(I)I)cc1		11.4 µM (active)
C=C(C)C(=O)OCC(F)(F)C(F)(F)C(F)(F)C(F)F	inactive	
CCN(CC)c1ccc(N=Nc2ccccc2)cc1	inactive	
